Bioassay records as filed in PubChem.
A selection: hits, their analogues and other compounds. The true share with any hit is near 3.6%.
Peg3 prom inh – inhibitors of Peg3 promoter. HeLa PEG-Prom luciferase reporter, luminescence, overnight. 360,000 compounds, 1.7% hits. inhibition, % at 20 µM;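 active = inhibition of at least 50% at 20 µM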
KKLEB tox – reduces viability of KKLEB cystic fibrosis airway cells; AID 602141; activity change (cytotoxicity), % at 5 µM; KKLEB CF airway cells viability, ATPlite luminescence, overnight; active compounds read low; cells stimulated with P. aeruginosa culture filtrate; 360,000 compounds, 0.36% hits;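 active = corrected activity change at or below -50% at 5 µM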
LGR2 inh – Drosophila LGR2 receptor signaling inhibition | HEK293 LGR2, CRE-luciferase, bursicon-stimulated, 4 h | inhibition, % at 9.99 µM | 380,000 compounds, 0.35% hits;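 active = drop in luminescence signal, shown as inhibition above about 50% in the replicate tests, limit read from the data, passing the limit was not always enough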;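 also: agonist challenge used bursicon conditioned medium at about half maximal strength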
HSP90 inh – blocks HSP90-mediated luciferase refolding in reticulocyte lysate; Rabbit reticulocyte lysate, luciferase refolding luminescence, 3 h; inhibition, % at 5.6 µM; 290,000 compounds, 0.91% hits; AID 1789;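 active = inhibition above the screen-wide mean plus 3 SD, computed separately per campaign, cut at about 16% in these data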;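 also: inhibitors lower the luminescence because luciferase stays unfolded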
Mdm2-MdmX inh – disrupts the human Mdm2-MdmX interaction; AID 485346; inhibition, % at 8 µM; O15151+Q00987; SaOS-2 split-luciferase Mdm2/MdmX complementation, luminescence; 330,000 compounds, 3% hits;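 active = inhibition of at least 50% at 8 µM in the primary screen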
Target sequence (O15151 whole entry, looked up): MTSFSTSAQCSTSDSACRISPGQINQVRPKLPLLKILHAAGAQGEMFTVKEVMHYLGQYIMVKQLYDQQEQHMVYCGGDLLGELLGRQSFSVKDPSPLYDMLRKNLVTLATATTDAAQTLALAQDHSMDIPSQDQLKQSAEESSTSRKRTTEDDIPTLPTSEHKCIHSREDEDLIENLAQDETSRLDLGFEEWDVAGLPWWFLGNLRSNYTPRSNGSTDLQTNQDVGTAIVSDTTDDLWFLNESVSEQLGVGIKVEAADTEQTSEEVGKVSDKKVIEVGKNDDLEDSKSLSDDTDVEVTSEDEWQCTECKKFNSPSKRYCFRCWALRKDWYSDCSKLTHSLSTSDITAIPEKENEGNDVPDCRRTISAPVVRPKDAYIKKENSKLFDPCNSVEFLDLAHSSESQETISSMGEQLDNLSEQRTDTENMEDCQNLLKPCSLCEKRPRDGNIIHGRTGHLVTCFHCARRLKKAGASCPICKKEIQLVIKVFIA
Target sequence (Q00987 whole entry, looked up): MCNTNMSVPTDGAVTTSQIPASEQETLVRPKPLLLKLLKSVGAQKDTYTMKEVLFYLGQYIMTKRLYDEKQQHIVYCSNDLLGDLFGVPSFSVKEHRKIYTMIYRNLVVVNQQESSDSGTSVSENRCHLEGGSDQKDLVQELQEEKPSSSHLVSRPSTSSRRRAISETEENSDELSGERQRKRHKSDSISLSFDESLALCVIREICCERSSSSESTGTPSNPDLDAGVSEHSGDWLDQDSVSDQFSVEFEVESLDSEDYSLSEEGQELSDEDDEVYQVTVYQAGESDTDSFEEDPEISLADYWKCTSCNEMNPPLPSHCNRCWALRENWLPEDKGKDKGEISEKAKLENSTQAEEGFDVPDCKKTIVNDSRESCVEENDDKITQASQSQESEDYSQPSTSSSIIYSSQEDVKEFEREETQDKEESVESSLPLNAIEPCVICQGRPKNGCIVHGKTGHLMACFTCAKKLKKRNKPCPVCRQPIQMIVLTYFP
CF NFkB inh – blocks PAF-induced NF-kB reporter in cystic fibrosis cells; KKLEB NF-kB-GFP reporter, GFP fluorescence overnight; inhibition, % at 5 µM; 360,000 compounds, 0.86% hits; AID 588850;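 active = at least 50% inhibition at 5 µM, scaled per plate between neutral and stimulator controls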;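 also: PAF is a Pseudomonas aeruginosa culture filtrate used as stimulus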
Mdm2-MdmX conf – human Mdm2/MdmX binding inhibition, confirmed. shares compounds with Mdm2-MdmX inh. luminescent assay. inhibition, % at 8 µM. 10,000 compounds, 55% hits. AID 489028; in the data active = inhibition above about 40%
FLuc counter – counter-screen for Mdm2/MdmX inhibitors: full-length luciferase | SaOS-2 full-length luciferase counterscreen, luminescence | inhibition, % at 8 µM | 6,200 compounds, 77% hits | shares compounds with Mdm2-MdmX inh | AID 504607;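 active = mean inhibition at 8 µM reaching about 37%, which flags the compound as non-specific, limit read from the data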;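 also: p53-null SaOS-2 cells with luciferase driven by a doxycycline-inducible promoter; compound on cells about two nights before reading with doxycycline added after day one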
Of the large screens only hits and unclear results are named; the others gave an inactive call (follow-up assays come after a bar, where shown).

Cc1ccccc1N(Cc1cc(=O)[nH]c2ccccc12)C(=O)CCl	Peg3 prom inh 57.6, Mdm2-MdmX inh 95.8 | Mdm2-MdmX conf 73.2 | FLuc counter 58.4
N/C(=N\OC(=O)c1cnn(-c2ccccc2)c1C(F)(F)F)c1cc(C(F)(F)F)cc(C(F)(F)F)c1	Mdm2-MdmX inh 52 | Mdm2-MdmX conf inactive
CC1(C)C2CC[C@]3(C)C(CC=C4[C@@H]5C[C@@](C)(CO)[C@@H]6C[C@@]5(CC[C@]43C)C(=O)O6)[C@@]2(C)CC[C@@H]1O (stereo partly drawn)	none (no result: Peg3 prom inh, KKLEB tox, LGR2 inh, HSP90 inh, CF NFkB inh)
O=C1CC(=O)N(CCNc2ncc(C(F)(F)F)cc2Cl)C(=O)N1	none (no result: LGR2 inh)
Cc1nc2ccccn2c1-c1csc(Nc2ccc(C(=O)O)cc2)n1	Mdm2-MdmX inh 53 | Mdm2-MdmX conf 54 | FLuc counter 63
CCOc1ccc(C(=O)Nc2nnc(NC(=S)Nc3ccccc3)s2)cc1	none
O=C(C[C@H]1CC[C@H](NC(=O)Nc2ccccc2F)[C@H](CO)O1)NCc1ccccc1	none (no result: Peg3 prom inh, KKLEB tox, HSP90 inh, Mdm2-MdmX inh, CF NFkB inh)
Cc1c(-c2ccc(/C=N/NC(=O)C(=O)Nc3ccccc3F)o2)cccc1[N+](=O)[O-]	Mdm2-MdmX inh 56.2 | Mdm2-MdmX conf inactive
CNS(=O)(=O)c1cccc(C(=O)OCC(=O)NC(C)CCc2ccccc2)c1 (stereo not drawn)	none
CC(C)(C)c1cc(NCCCn2ccnc2)n2ncc(-c3ccc(Cl)cc3)c2n1	Mdm2-MdmX inh 73.9 | Mdm2-MdmX conf 42.5 | FLuc counter inactive
C[C@H](CO)N1C[C@H](C)[C@@H](CN(C)C(=O)c2cnccn2)Oc2cc(C#CC3CC3)ccc2S1(=O)=O	none (no result: Peg3 prom inh, KKLEB tox, HSP90 inh, Mdm2-MdmX inh, CF NFkB inh)
COc1cc(OC)cc(C(=O)NNC(=O)c2ccc3ccccc3n2)c1	Mdm2-MdmX inh 55 (no result: HSP90 inh) | Mdm2-MdmX conf 69 | FLuc counter 46
CCCNC(=O)C[C@@H]1CC[C@H]2[C@@H](COc3ccc(NC(=O)c4cc(C)on4)cc3C(=O)N2C)O1	none (no result: Peg3 prom inh, KKLEB tox, HSP90 inh, Mdm2-MdmX inh, CF NFkB inh)
COc1cccc(NC(=O)CSc2nc3c(sc4ccccc43)c(=O)n2CCCN2CCCC2)c1	Peg3 prom inh 94.3, Mdm2-MdmX inh 88.9 | Mdm2-MdmX conf inactive
COC(=O)C1=C(C)N(Cc2ccccc2)C(=NCc2ccccc2)N[C@H]1c1ccccc1	Peg3 prom inh 92.5, Mdm2-MdmX inh 90.5 (no result: HSP90 inh) | Mdm2-MdmX conf inactive
COc1cc(NC(=O)c2cccs2)c(C(=O)OCC(=O)NCc2ccccc2)cc1OC	Mdm2-MdmX inh 58 (no result: LGR2 inh) | Mdm2-MdmX conf inactive
COCc1cc(C)nc2sc(C(=O)Nc3nccs3)c(N)c12	none
CC(=O)NC(c1ccco1)c1ccc2cccnc2c1O (stereo not drawn)	Mdm2-MdmX inh 72 | Mdm2-MdmX conf 54 | FLuc counter inactive
Cc1ccc(CNC(=O)CN2NS(=O)(=O)c3ccccc3C2=O)cc1	none (no result: HSP90 inh, Mdm2-MdmX inh)
Cc1cc(C)c(S(=O)(=O)Nc2cc(SCC(=O)O)c(O)c3ccccc23)cc1C	none (no result: Peg3 prom inh, KKLEB tox, LGR2 inh, Mdm2-MdmX inh, CF NFkB inh)
C[C@@H]1CN([C@H](C)CO)C(=O)Cc2cc(NC(=O)CCCCCC(=O)Nc3ccccc3N)ccc2O[C@@H]1CN(C)C(=O)NC1CCCCC1	none (no result: Peg3 prom inh, KKLEB tox, HSP90 inh, Mdm2-MdmX inh, CF NFkB inh)
O=C(NNC(=O)C1CCN(S(=O)(=O)c2ccc(Cl)cc2)CC1)c1ccccc1O	Mdm2-MdmX inh 56 (no result: HSP90 inh) | Mdm2-MdmX conf 59 | FLuc counter 46
COc1ccc(S(=O)(=O)Nc2ccc3c(c2)C(=O)N([C@H](C)CO)C[C@H](C)[C@@H](CN(C)C(=O)CCCN(C)C)OCCCC[C@H](C)O3)cc1	none (no result: Peg3 prom inh, KKLEB tox, HSP90 inh, Mdm2-MdmX inh, CF NFkB inh)
C[C@H](CO)N1C[C@H](C)[C@H](CN(C)C(=O)CCC(F)(F)F)OCc2ccccc2-c2c(n(C)c3ccccc23)C1=O	none (no result: Peg3 prom inh, KKLEB tox, HSP90 inh, Mdm2-MdmX inh, CF NFkB inh)
COc1cc2ccccc2cc1C(=O)Nc1sc2c(c1C(N)=O)CCN(C(C)C)C2	Peg3 prom inh 101, Mdm2-MdmX inh 100 | Mdm2-MdmX conf 42 | FLuc counter 48
COc1cccc(C(=O)Nc2ccc3c(c2)C(=O)N(C)C[C@H](OC)[C@@H](C)CN(CC2CC2)[C@H](C)CO3)c1	none (no result: Peg3 prom inh, KKLEB tox, HSP90 inh, Mdm2-MdmX inh, CF NFkB inh)
CC(SC1=NCCS1)C(=O)Nc1nnc(-c2ccc(Br)cc2)s1 (stereo not drawn)	Mdm2-MdmX inh 52 | Mdm2-MdmX conf inactive
Cc1noc(C)c1NC(=O)Nc1ccc2c(c1)C(=O)N([C@@H](C)CO)C[C@@H](C)[C@H](CN(C)C(=O)Nc1ccc(F)cc1)OCCCC[C@H](C)O2	none (no result: Peg3 prom inh, KKLEB tox, HSP90 inh, Mdm2-MdmX inh, CF NFkB inh)
COc1cc(NS(=O)(=O)c2ccc3c(c2)oc(=O)n3C)cc(OC)c1OC	Mdm2-MdmX inh 57 | Mdm2-MdmX conf inactive
Cc1nn(-c2ccccc2)c2nc(N)c(C#N)c(-c3ccc(O)c(O)c3)c12	Mdm2-MdmX inh 55.2 | Mdm2-MdmX conf inactive
Cc1noc(C)c1NC(=O)Nc1ccc2c(c1)C(=O)N([C@@H](C)CO)C[C@H](C)[C@H](CN(C)S(C)(=O)=O)O2	none (no result: Peg3 prom inh, KKLEB tox, HSP90 inh, Mdm2-MdmX inh, CF NFkB inh)
Cc1nc(NCc2ccco2)c2c3c(sc2n1)CCC3	Mdm2-MdmX inh 72 (no result: LGR2 inh) | Mdm2-MdmX conf inactive
O=C(NC1CCCC1)N1CCCCN2[C@H](CO)[C@H](c3ccc(-c4ccccc4)cc3)[C@H]2C1	none (no result: Peg3 prom inh, KKLEB tox, HSP90 inh, Mdm2-MdmX inh, CF NFkB inh)
O=C(N/N=C/c1ccccc1)c1ccco1	none
Cc1nn(-c2ccc(F)cc2)c2nc(N)c(C#N)c(-c3ccc(O)c(O)c3)c12	Mdm2-MdmX inh 61.1 | Mdm2-MdmX conf inactive
COc1ccc(N2CCN(C(=O)Cn3cnc4c(cnn4-c4ccc(C)cc4)c3=O)CC2)cc1	Mdm2-MdmX inh 61 | Mdm2-MdmX conf inactive
Cc1cccc(N2CCN(C(=O)c3cccc(N4CCCC4=O)c3)C(C)C2)c1 (stereo not drawn)	Mdm2-MdmX inh 54.6 | Mdm2-MdmX conf 60.1 | FLuc counter 50.3
CCN(CC)C1Oc2cc3c(cc2C(c2cc(OC)c(O)c(OC)c2)C1C)OCO3 (stereo not drawn)	none (no result: HSP90 inh, Mdm2-MdmX inh)
CCOc1ccc(NC(=S)N(CCCN2CCCC2)Cc2cccn2Cc2ccc(Cl)cc2)cc1	Mdm2-MdmX inh 65 | Mdm2-MdmX conf inactive
Oc1ccc(NC(=S)N=Nc2c(O)[nH]c3ccc(Br)cc23)cc1	Mdm2-MdmX inh 70 | Mdm2-MdmX conf 74 | FLuc counter 42
O=[N+]([O-])c1c(Nc2ccc(O)cc2)cc(N2CCOCC2)c2nonc12	Mdm2-MdmX inh 51 (no result: LGR2 inh) | Mdm2-MdmX conf inactive
Cn1c(/C(C#N)=C(\O)c2ccc([N+](=O)[O-])cc2)nc2ccccc21	Mdm2-MdmX inh 86 | Mdm2-MdmX conf inactive
O=C1CC(N(CCc2ccccc2)C(=S)Nc2ccccc2)C(=O)N1c1ccc(Br)cc1 (stereo not drawn)	Peg3 prom inh 54, Mdm2-MdmX inh 68 | Mdm2-MdmX conf inactive | FLuc counter 59
Cc1ccc(S(=O)(=O)n2ccc3c(OCCOCCSCC(NC(=O)OC(C)(C)C)C(=O)O)cccc32)cc1 (stereo not drawn)	none
